# Inconclusive results are not listed. A call without a number means that no potency is given here. Values without a mark were called inactive. Calls of active or inactive are those of the source. The call rests on the fitted dose curve; in most records, active means well fitted curve in the direction sought with a large enough effect; inconclusive means small, poorly fitted or top-dose-only effect, or another doubt; inactive means no such curve, though single readings can be large; an effect the other way counts as inactive or inconclusive.
# Legend:
# [1] = system: HEK293T; test: qHTS assay to identify novel small-molecules to repurpose for Merkel cell carcinoma treatment (AID 1296009); conditions: MCC and control cell lines, CellTiter-Glo viability, 72 h; at 44.8 µM (top of the series) unless noted; further: nearly all actives have a fitted effect of over 60% in size
# Method in brief: (§1)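 qHTS format: cells treated with library compounds in DMSO across 8 (NPC) or 11 (MIPE) concentrations. Readout after 72 hr at 37 degree celsius was CellTiter-Glo luminescence.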
# [2] = system: MCC-13; test: as above; conditions: MCC and control cell lines, CellTiter-Glo viability, 72 h; series mostly up to 46 µM
# Method in brief: as §1
# [3] = system: MCC-26; test: as above; conditions: MCC and control cell lines, CellTiter-Glo viability, 72 h; series mostly up to 46 µM
# Method in brief: as §1
# [4] = system: MKL-1; test: as above; conditions: MCC and control cell lines, CellTiter-Glo viability, 72 h; series mostly up to 46 µM
# Method in brief: as §1
# [5] = system: MKL-2; test: as above; conditions: MCC and control cell lines, CellTiter-Glo viability, 72 h; series mostly up to 46 µM
# Method in brief: as §1
# [6] = system: UISO; test: as above; conditions: MCC and control cell lines, CellTiter-Glo viability, 72 h; series mostly up to 46 µM
# Method in brief: as §1
# [7] = system: WaGa; test: as above; conditions: MCC and control cell lines, CellTiter-Glo viability, 72 h; series mostly up to 46 µM
# Method in brief: as §1
# [8] = system: C33A; test: Primary qHTS to identify gynecologic anti-cancer compounds using libraries of approved drugs and bioactive compounds (AID 1345084); conditions: Gynecologic cancer cell panel viability, ATPlite luminescence, 48 h; series mostly up to 57.5 µM; further: nearly all actives have a fitted effect of over 55% in size; further: potency means the concentration at half of the fitted maximal effect
# Method in brief: (§2)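 Cells, 1,000 per well, were allowed to settle for 16 h at 37 C before compound addition. Five concentrations were tested for 48 h, and viability was read by ATPlite luminescence after 15 min at room temperature.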
# [9] = system: CASKI; test: as above; conditions: Gynecologic cancer cell panel viability, ATPlite luminescence, 48 h; series mostly up to 57.5 µM
# Method in brief: as §2
# [10] = system: Es-2; test: as above; conditions: Gynecologic cancer cell panel viability, ATPlite luminescence, 48 h; series mostly up to 57.5 µM
# Method in brief: as §2
# [11] = system: HeLa; test: as above; conditions: Gynecologic cancer cell panel viability, ATPlite luminescence, 48 h; series mostly up to 57.5 µM
# Method in brief: as §2
# [12] = system: Hek293T; test: as above; conditions: Gynecologic cancer cell panel viability, ATPlite luminescence, 48 h, control line for the selectivity index; series mostly up to 57.5 µM
# Method in brief: as §2
# [13] = system: JEG-3; test: as above; conditions: Gynecologic cancer cell panel viability, ATPlite luminescence, 48 h; series mostly up to 57.5 µM
# Method in brief: as §2
# [14] = system: OV90; test: as above; conditions: Gynecologic cancer cell panel viability, ATPlite luminescence, 48 h; series mostly up to 57.5 µM
# Method in brief: as §2
# [15] = system: PA-1; test: as above; conditions: Gynecologic cancer cell panel viability, ATPlite luminescence, 48 h; series mostly up to 57.5 µM
# Method in brief: as §2
# [16] = system: SKOV3; test: as above; conditions: Gynecologic cancer cell panel viability, ATPlite luminescence, 48 h; series mostly up to 57.5 µM
# Method in brief: as §2
# [17] = system: Tov-21-G; test: as above; conditions: Gynecologic cancer cell panel viability, ATPlite luminescence, 48 h; series mostly up to 57.5 µM
# Method in brief: as §2
# [18] = system: Tov112D; test: as above; conditions: Gynecologic cancer cell panel viability, ATPlite luminescence, 48 h; series mostly up to 57.5 µM
# Method in brief: as §2
# [19] = system: NIH3T3; test: qHTS assay to identify novel small-molecules to repurpose for Merkel cell carcinoma treatment (AID 1296009); conditions: MCC and control cell lines, CellTiter-Glo viability, 72 h; at 44.8 µM (top of the series) unless noted; further: nearly all actives have a fitted effect of over 60% in size
# Method in brief: as §1
# [20] = system: CAOV3; test: Primary qHTS to identify gynecologic anti-cancer compounds using libraries of approved drugs and bioactive compounds (AID 1345084); conditions: Gynecologic cancer cell panel viability, ATPlite luminescence, 48 h; series mostly up to 57.5 µM; further: nearly all actives have a fitted effect of over 55% in size; further: potency means the concentration at half of the fitted maximal effect
# Method in brief: as §2
smiles,measurement,setting,value
O=C1NC(=O)[C@@]2(CCOc3ccc(F)cc32)N1,outcome,[1],inactive
same,Potency,[2],inactive
same,Potency,[3],inactive
same,Potency,[4],inactive
same,Potency,[5],inactive
same,Potency,[6],inactive
same,Potency,[7],inactive
same,Potency,[8],inactive
same,Potency,[9],inactive
same,Potency,[10],inactive
same,Potency,[11],inactive
same,Potency,[12],inactive
same,Potency,[13],inactive
same,Potency,[14],inactive
same,Potency,[15],inactive
same,Potency,[16],inactive
same,Potency,[17],inactive
same,Potency,[18],inactive
CCOC(=O)c1ccc(O)cc1,outcome,[1],inactive
same,Potency,[2],inactive
same,Potency,[3],inactive
same,Potency,[4],inactive
same,Potency,[5],inactive
same,outcome,[19],inactive
same,Potency,[6],inactive
same,Potency,[7],inactive
same,Potency,[8],inactive
same,Potency,[9],inactive
same,Potency,[10],inactive
same,Potency,[11],inactive
same,Potency,[12],inactive
same,Potency,[13],inactive
same,Potency,[14],inactive
same,Potency,[15],inactive
same,Potency,[17],inactive
same,Potency,[18],inactive
CCOc1ccc2ccccc2c1C(=O)N[C@@H]1C(=O)N2[C@@H]1SC(C)(C)[C@@H]2C(=O)O,outcome,[1],inactive
same,Potency,[2],inactive
same,Potency,[3],inactive
same,Potency,[4],inactive
same,Potency,[5],inactive
same,Potency,[6],inactive
same,Potency,[7],inactive
same,Potency,[8],inactive
same,Potency,[20],inactive
same,Potency,[9],inactive
same,Potency,[10],inactive
same,Potency,[11],inactive
same,Potency,[12],inactive
same,Potency,[13],inactive
same,Potency,[14],inactive
same,Potency,[15],inactive
same,Potency,[16],inactive
same,Potency,[17],inactive
same,Potency,[18],inactive
O=c1cc[nH]c(=S)[nH]1,outcome,[1],inactive
same,Potency,[2],inactive
same,Potency,[3],inactive
same,Potency,[4],inactive
same,Potency,[5],inactive
same,Potency,[6],inactive
same,Potency,[7],inactive
same,Potency,[8],inactive
same,Potency,[9],inactive
same,Potency,[10],inactive
same,Potency,[11],inactive
same,Potency,[12],inactive
same,Potency,[13],inactive
same,Potency,[14],inactive
same,Potency,[15],inactive
same,Potency,[16],inactive
same,Potency,[17],inactive
same,Potency,[18],inactive
C[C@]12C[C@H](O)[C@H]3[C@@H](CCC4=CC(=O)CC[C@@]43C)[C@@H]1CC[C@@H]2C(=O)CO,outcome,[1],inactive
same,Potency,[2],inactive
same,Potency,[3],inactive
same,Potency,[4],inactive
same,Potency,[5],inactive
same,Potency,[6],inactive
same,Potency,[7],inactive
same,Potency,[8],inactive
same,Potency,[20],inactive
same,Potency,[9],inactive
same,Potency,[10],inactive
same,Potency,[11],20 µM (active)
same,Potency,[12],inactive
same,Potency,[13],inactive
same,Potency,[14],inactive
same,Potency,[15],inactive
same,Potency,[16],inactive
same,Potency,[17],inactive
same,Potency,[18],inactive
O=C1NS(=O)(=O)c2ccccc21,outcome,[1],inactive
same,Potency,[2],inactive
same,Potency,[3],inactive
same,Potency,[4],inactive
same,Potency,[5],inactive
same,Potency,[6],inactive
same,Potency,[7],inactive
same,Potency,[8],inactive
same,Potency,[20],inactive
same,Potency,[9],inactive
same,Potency,[10],inactive
same,Potency,[11],inactive
same,Potency,[12],inactive
same,Potency,[13],inactive
same,Potency,[14],inactive
same,Potency,[15],inactive
same,Potency,[16],inactive
same,Potency,[17],inactive
same,Potency,[18],inactive
C[C@@H]1CC[C@@]2(OC1)O[C@H]1C[C@H]3[C@@H]4CC[C@H]5C[C@@H](O)CC[C@]5(C)[C@H]4CC(=O)[C@]3(C)[C@H]1[C@@H]2C,outcome,[1],inactive [at 4.96 µM]
same,"activity change, negative = cytotoxicity",[2],-5.49% [at 4.84 µM]
same,"activity change, negative = cytotoxicity",[3],5.06% [at 4.84 µM]
same,"activity change, negative = cytotoxicity",[4],7.37% [at 4.84 µM]
same,"activity change, negative = cytotoxicity",[5],2.92% [at 4.84 µM]
same,outcome,[19],inactive [at 4.96 µM]
same,"activity change, negative = cytotoxicity",[7],17.9% [at 4.84 µM]
same,"activity change, negative = cytotoxicity",[8],-0.977% [at 6.55 µM]
same,"activity change, negative = cytotoxicity",[20],-7.17% [at 6.55 µM]
same,"activity change, negative = cytotoxicity",[9],7.56% [at 6.55 µM]
same,"activity change, negative = cytotoxicity",[10],-0.456% [at 6.55 µM]
same,"activity change, negative = cytotoxicity",[11],1.36% [at 6.55 µM]
same,"activity change, negative = cytotoxicity",[12],7.28% [at 6.55 µM]
same,"activity change, negative = cytotoxicity",[13],-0.879% [at 6.55 µM]
same,"activity change, negative = cytotoxicity",[14],12.9% [at 6.55 µM]
same,"activity change, negative = cytotoxicity",[15],9.38% [at 6.55 µM]
same,"activity change, negative = cytotoxicity",[16],8.75% [at 6.55 µM]
same,"activity change, negative = cytotoxicity",[17],5.68% [at 6.55 µM]
same,"activity change, negative = cytotoxicity",[18],10.1% [at 6.55 µM]
NCCNCCNCCNCCN,outcome,[1],inactive [at 9.27 µM]
same,"activity change, negative = cytotoxicity",[2],6.32% [at 9.22 µM]
same,"activity change, negative = cytotoxicity",[3],-6.59% [at 9.22 µM]
same,"activity change, negative = cytotoxicity",[4],-8% [at 9.22 µM]
same,"activity change, negative = cytotoxicity",[5],-0.706% [at 9.22 µM]
same,"activity change, negative = cytotoxicity",[6],44% [at 9.22 µM]
same,"activity change, negative = cytotoxicity",[7],-2.21% [at 9.22 µM]
same,"activity change, negative = cytotoxicity",[8],13.2% [at 11.6 µM]
same,"activity change, negative = cytotoxicity",[20],11.8% [at 11.6 µM]
same,"activity change, negative = cytotoxicity",[9],1.72% [at 11.6 µM]
same,"activity change, negative = cytotoxicity",[10],-5.14% [at 11.6 µM]
same,"activity change, negative = cytotoxicity",[11],8.61% [at 11.6 µM]
same,"activity change, negative = cytotoxicity",[12],-2.17% [at 11.6 µM]
same,"activity change, negative = cytotoxicity",[13],-3.13% [at 11.6 µM]
same,"activity change, negative = cytotoxicity",[14],8.86% [at 11.6 µM]
same,"activity change, negative = cytotoxicity",[15],20.4% [at 11.6 µM]
same,"activity change, negative = cytotoxicity",[16],0% [at 11.6 µM]
same,"activity change, negative = cytotoxicity",[17],-0.438% [at 11.6 µM]
same,"activity change, negative = cytotoxicity",[18],0.19% [at 11.6 µM]
O=C(O)CC(O)C(=O)O (stereo not given),outcome,[1],inactive
same,Potency,[2],inactive
same,Potency,[3],inactive
same,Potency,[4],inactive
same,Potency,[5],inactive
same,Potency,[6],inactive
same,Potency,[7],inactive
same,Potency,[8],inactive
same,Potency,[20],inactive
same,Potency,[9],inactive
same,Potency,[10],inactive
same,Potency,[11],inactive
same,Potency,[12],inactive
same,Potency,[13],inactive
same,Potency,[14],inactive
same,Potency,[15],inactive
same,Potency,[16],inactive
same,Potency,[17],inactive
same,Potency,[18],inactive
C=CCn1c(=O)n([C@@H]2O[C@H](CO)[C@@H](O)[C@H]2O)c2nc(N)[nH]c(=O)c21,outcome,[1],inactive
same,Potency,[2],inactive
same,Potency,[3],inactive
same,Potency,[4],inactive
same,Potency,[5],inactive
same,Potency,[6],inactive
same,Potency,[7],inactive
same,Potency,[8],inactive
same,Potency,[20],inactive
same,Potency,[9],inactive
same,Potency,[10],inactive
same,Potency,[11],inactive
same,Potency,[12],inactive
same,Potency,[13],inactive
same,Potency,[14],inactive
same,Potency,[15],inactive
same,Potency,[16],inactive
same,Potency,[17],inactive
same,Potency,[18],inactive
CCCCOC(=O)c1ccc(O)cc1,outcome,[1],inactive
same,Potency,[2],inactive
same,Potency,[3],inactive
same,Potency,[4],inactive
same,Potency,[5],inactive
same,Potency,[6],inactive
same,Potency,[7],inactive
same,Potency,[8],inactive
same,Potency,[20],inactive
same,Potency,[9],inactive
same,Potency,[10],inactive
same,Potency,[11],inactive
same,Potency,[12],inactive
same,Potency,[13],inactive
same,Potency,[14],inactive
same,Potency,[15],inactive
same,Potency,[16],inactive
same,Potency,[17],inactive
same,Potency,[18],inactive
COc1cc2[nH]c(=O)[nH]c(=O)c2cc1OC,outcome,[1],inactive
same,Potency,[2],inactive
same,Potency,[3],inactive
same,Potency,[4],inactive
same,Potency,[5],inactive
same,Potency,[6],inactive
same,Potency,[7],inactive
same,Potency,[8],inactive
same,Potency,[20],inactive
same,Potency,[9],inactive
same,Potency,[10],inactive
same,Potency,[11],inactive
same,Potency,[12],inactive
same,Potency,[13],inactive
same,Potency,[14],inactive
same,Potency,[15],inactive
same,Potency,[16],inactive
same,Potency,[17],inactive
same,Potency,[18],inactive
